# In PubChem BioAssay (NCATS):
# Where “and” joins values, the source holds several entries; their conditions need not be identical. Identical values can stand only once. Records with an inconclusive call do not appear. Where a call stands in place of a potency, no number is given. Calls of active or inactive are those of the source. Unless noted, calls come from the whole dose curve; as a rule, active = well fitted curve in the direction sought with a large enough effect; inconclusive = small, poorly fitted or top-dose-only effect, or another doubt; inactive = no such curve, though single readings can be large; an effect the other way counts as inactive or inconclusive.
# How the values were obtained:
# [1] = Primary qHTS for inhibitors of La Crosse Virus (LACV) - induced cell death in SH-SY5Y cells (AID 1508616); details: SH-SY5Y LACV cytopathicity rescue, ATP luminescence, 6 d; series mostly up to 4.29 µM;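 note: top concentration of the series differs between compounds; higher means more rescue of cells from virus-induced death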
# Method in brief: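 Readout was luminescence from ATPLite 1step added after a 6-day LACV infection (0.01 MOI) of SH-SY5Y cells that had received pin-transferred compound 24 hr after seeding.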
# [2] = target: Calcium and integrin-binding protein 1 (Homo sapiens) (UniProt Q99828); test: Primary qHTS for Identification of Calcium Integrin Binding Protein 1 (CIB1) Competitor (AID 1508620); details: CIB1-GST / FITC-alphaIIb peptide fluorescence polarization; series mostly up to 114 µM;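 note: GST tagged CIB1 binding a fluorescein labelled alphaIIb integrin peptide tracer; top concentration of the series differs between compounds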
# Sequence of Calcium and integrin-binding protein 1 (Homo sapiens) (Q99828 whole entry, looked up): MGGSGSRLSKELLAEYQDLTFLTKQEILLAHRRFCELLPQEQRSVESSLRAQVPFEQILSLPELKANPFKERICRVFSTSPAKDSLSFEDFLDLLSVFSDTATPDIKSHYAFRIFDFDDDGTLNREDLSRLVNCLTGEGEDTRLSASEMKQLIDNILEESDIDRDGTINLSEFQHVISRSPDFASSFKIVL
# Method in brief: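 Fluorescence polarization competition: CIB1-GST (1 uM final) preincubated with compound 15 min at room temperature, then FITC-labeled alphaIIb peptide (100 nM final) added for another 15 min. Polarization read at Ex 480/Em 540.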
# [3] = target: Cytochrome P450 2C9 (Homo sapiens) (UniProt P11712); test: Cytochrome P450 family 2 subfamily C member 9 (CYP2C9) small molecule antagonists: luciferase biochemical (cell-free) qHTS assay (AID 1645842; active = well fitted curve in the direction sought with a large enough effect in the repeat runs; an effect the other way counts as inactive or inconclusive; note: nearly all actives have a fitted effect of over 55% in size; note: potency is the fitted concentration of half-maximal effect); details: P450-Glo CYP2C9 enzyme assay, luciferin luminescence; series mostly up to 57.4 µM
# Sequence of Cytochrome P450 2C9 (Homo sapiens) (P11712 whole entry, looked up): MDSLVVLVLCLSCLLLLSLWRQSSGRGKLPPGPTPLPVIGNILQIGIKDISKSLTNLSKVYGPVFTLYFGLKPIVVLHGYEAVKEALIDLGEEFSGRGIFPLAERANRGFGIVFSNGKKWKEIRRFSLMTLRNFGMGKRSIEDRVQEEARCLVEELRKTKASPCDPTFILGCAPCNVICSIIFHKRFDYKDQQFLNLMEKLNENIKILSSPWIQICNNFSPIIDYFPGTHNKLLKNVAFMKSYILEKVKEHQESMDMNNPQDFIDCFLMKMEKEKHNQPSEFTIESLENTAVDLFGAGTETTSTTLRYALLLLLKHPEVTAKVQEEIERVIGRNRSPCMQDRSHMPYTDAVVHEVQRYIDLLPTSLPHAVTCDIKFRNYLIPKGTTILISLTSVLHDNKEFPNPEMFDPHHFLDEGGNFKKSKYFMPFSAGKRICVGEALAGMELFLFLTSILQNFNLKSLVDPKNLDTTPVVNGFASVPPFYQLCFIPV
# Method in brief: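 Luminescence, after 20 min with luciferin detection reagent, reflected CYP2C9 turnover during a 1 h NADPH-driven reaction at 37C. Enzyme-substrate mix contained 0.4% bovine serum albumin and was preincubated with compound 10 min at room temperature.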
# [4] = Primary qHTS for inhibitors of nuclear receptor binding SET domain protein 2 (NSD2) in an isogenic RCH-ACV NSD2 p.E1099K mutant (9B) (AID 1645876); details: RCH-ACV (leukaemia line) NSD2 E1099K (9B) viability, CellTiter-Glo, 72 h; series mostly up to 44.9 µM; note: nearly all actives have a fitted effect of over 70% in size; note: potency is the fitted concentration of half-maximal effect
# [5] = A High-Content qHTS Against Drug Library for the Identification of Small Molecules that Inhibit DYT1 Early Onset Primary Dystonia-Associated Cell Pathology (AID 1645839; calls by dose curve); details: HEK293 Flp-In EGFP-delE TorsinA, punctate imaging, 48 h; series mostly up to 46.1 µM
# Method in brief: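 Readout: %pathology, the punctate EGFP-TorsinA distribution from imaging, as the primary channel and cell count as the toxicity counterscreen. HEK293 Flp-In cells expressing delE TorsinA were induced with tetracycline and treated with compound for 48 h.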
# [6] = target: Cytochrome P450 2D6 (Homo sapiens) (UniProt P10635); test: Cytochrome P450 family 2 subfamily D member 6 (CYP2D6) small molecule antagonists: luciferase biochemical (cell-free) qHTS assay (AID 1645840; active = well fitted curve in the direction sought with a large enough effect in the repeat runs; an effect the other way counts as inactive or inconclusive; note: nearly all actives have a fitted effect of over 55% in size; note: potency is the fitted concentration of half-maximal effect); details: P450-Glo CYP2D6 enzyme, luciferin luminescence, 1 h; series mostly up to 57.4 µM
# Sequence of Cytochrome P450 2D6 (Homo sapiens) (P10635 whole entry, looked up): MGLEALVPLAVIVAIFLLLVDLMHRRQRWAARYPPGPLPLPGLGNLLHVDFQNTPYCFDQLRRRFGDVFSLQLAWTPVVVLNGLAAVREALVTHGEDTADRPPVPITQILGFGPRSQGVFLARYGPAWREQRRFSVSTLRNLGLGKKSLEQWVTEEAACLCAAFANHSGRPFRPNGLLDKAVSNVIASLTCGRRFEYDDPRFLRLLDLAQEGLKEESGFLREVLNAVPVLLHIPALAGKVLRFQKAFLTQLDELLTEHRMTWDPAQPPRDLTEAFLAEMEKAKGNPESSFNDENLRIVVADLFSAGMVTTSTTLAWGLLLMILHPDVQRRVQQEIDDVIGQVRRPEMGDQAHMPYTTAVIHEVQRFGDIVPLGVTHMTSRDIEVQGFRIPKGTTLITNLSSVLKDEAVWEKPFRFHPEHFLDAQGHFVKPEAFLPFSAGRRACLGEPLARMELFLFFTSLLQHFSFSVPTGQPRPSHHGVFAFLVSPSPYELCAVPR
# Method in brief: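 P450-Glo luminescent screen: recombinant CYP2D6 enzyme–proluciferin substrate mix preincubated with compound 10 min at room temperature, then NADPH regeneration added for 1 h at room temperature. Detection reagent added for 20 min; luciferin light read as relative luminescence units.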
# [7] = Cytotoxicity counterscreen for inhibitors of SARS-CoV-2 cell entry (AID 1645845; calls by dose curve; note: nearly all actives have a fitted effect of over 50% in size; note: potency is the fitted concentration of half-maximal effect); details: cell viability (SARS-CoV-2 entry assay cells); series mostly up to 57.1 µM
# Method in brief: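 Expi293F/hACE2 cells seeded overnight; cpd pin-transferred in DMSO, 1 h preincubation, + media, 48 h 37 C 5% CO2; ATPLite 1step luminescence; normalized to cells and no cells.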
# [8] = Primary qHTS to identify inhibitors of SARS-CoV-2 cell entry (AID 1645846; calls by dose curve; note: nearly all actives have a fitted effect of over 45% in size; note: potency is the fitted concentration of half-maximal effect); details: SARS-CoV-2 pseudovirus cell entry assay, luminescence; activity change, negative = inhibition: at 57.1 µM (top of the series) unless noted; series mostly up to 57.1 µM
# Method in brief: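 HEK293 cells stably expressing human ACE2, pre-treated 1 h with compound, then infected with MLV particles pseudotyped with Wuhan-Hu-1 spike (C-terminal 19-aa truncation). Luciferase luminescence after 48 h at 37 °C, normalised to spike PP and bald PP.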
# [9] = Confirmatory qHTS to identify inhibitors of SARS-CoV-2 cell entry (AID 1645844; calls by dose curve; note: potency is the fitted concentration of half-maximal effect; nearly all actives have a fitted effect of over 45% in size); details: SARS-CoV-2 pseudotyped particle cell entry, luciferase; series mostly up to 57.2 µM
# Method in brief: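 HEK293-ACE2 cells (Expi293F stably expressing human ACE2) were pretreated with compounds for 1 hr at 37C, then infected with MLV-based particles carrying Wuhan-Hu-1 spike (C-terminal 19-aa truncation). Luciferase luminescence read after 48 hr; normalized to spike PP (100%) and bald PP (0%).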
# [10] = Primary qHTS for small molecule stabilizers of the endoplasmic reticulum resident proteome: Secreted ER Calcium Modulated Protein (SERCaMP) assay (AID 1508630); details: SH-SY5Y GLuc-SERCaMP (Gaussia luciferase released on ER calcium loss) secretion, thapsigargin, luminescence; series mostly up to 38.4 µM
# Method in brief: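 GLuc-SERCaMP-expressing SH-SY5Y cells, pretreated 16 h with compound, are challenged with thapsigargin to empty ER calcium stores; after 4 h, coelenterazine is added directly to the medium and luminescence is imaged.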
# [11] = target: Calcium and integrin-binding protein 1 (Homo sapiens) (UniProt Q99828); test: Confirmatory qHTS for Identification of Calcium Integrin Binding Protein 1 (CIB1) Competitor (AID 1508617); details: CIB1 binding competition assay, biochemical qHTS; series mostly up to 114 µM; note: nearly all actives have a fitted effect of over 65% in size
# Method in brief: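 Confirmatory qHTS measures displacement of a FITC-alphaIIb peptide (100 nM) from CIB1-GST (1 uM) by fluorescence polarization. Calcium-containing HEPES buffer, pH 7.4; two 15 min room-temperature incubations.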
# [12] = target: Cytochrome P450 3A4 (Homo sapiens) (UniProt P08684); test: Cytochrome P450 family 3 subfamily A member 4 (CYP3A4) small molecule antagonists: luciferase qHTS assay (AID 1645841; active = well fitted curve in the direction sought with a large enough effect in the repeat runs; an effect the other way counts as inactive or inconclusive; note: potency is the fitted concentration of half-maximal effect; nearly all actives have a fitted effect of over 45% in size); details: P450-Glo CYP3A4 enzyme assay, luciferin luminescence; series mostly up to 57.4 µM
# Sequence of Cytochrome P450 3A4 (Homo sapiens) (P08684 whole entry, looked up): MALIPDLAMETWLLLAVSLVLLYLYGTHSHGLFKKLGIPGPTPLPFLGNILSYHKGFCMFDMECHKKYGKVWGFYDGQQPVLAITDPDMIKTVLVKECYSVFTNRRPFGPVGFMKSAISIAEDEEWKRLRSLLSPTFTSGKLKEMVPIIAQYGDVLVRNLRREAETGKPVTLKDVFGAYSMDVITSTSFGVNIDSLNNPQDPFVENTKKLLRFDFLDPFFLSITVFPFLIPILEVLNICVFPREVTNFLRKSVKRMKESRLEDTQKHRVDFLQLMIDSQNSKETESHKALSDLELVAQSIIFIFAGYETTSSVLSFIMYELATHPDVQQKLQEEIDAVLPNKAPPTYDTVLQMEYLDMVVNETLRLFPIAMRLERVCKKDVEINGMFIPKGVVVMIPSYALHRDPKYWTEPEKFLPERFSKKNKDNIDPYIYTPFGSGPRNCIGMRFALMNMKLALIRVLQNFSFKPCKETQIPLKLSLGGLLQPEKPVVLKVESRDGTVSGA
# Method in brief: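 P450-Glo CYP3A4 enzyme with proluciferin substrate was preincubated with DMSO-dissolved compounds for 10 min at room temperature. NADPH regeneration solution started a 1 h reaction. Detection reagent stopped it, and luminescence was read after 20 min.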
# [13] = target: N-terminal Xaa-Pro-Lys N-methyltransferase 1 (Homo sapiens) (UniProt Q9BV86); test: Confirmatory qHTS for Inhibitors of N-terminal methyltransferase 1 (NTMT1): MTaseGlo Assay (AID 1645874); details: NTMT1 enzyme, MTase-Glo SAH luminescence; series mostly up to 204 µM; note: potency is the fitted concentration of half-maximal effect; nearly all actives have a fitted effect of over 65% in size
# Sequence of N-terminal Xaa-Pro-Lys N-methyltransferase 1 (Homo sapiens) (Q9BV86 whole entry, looked up): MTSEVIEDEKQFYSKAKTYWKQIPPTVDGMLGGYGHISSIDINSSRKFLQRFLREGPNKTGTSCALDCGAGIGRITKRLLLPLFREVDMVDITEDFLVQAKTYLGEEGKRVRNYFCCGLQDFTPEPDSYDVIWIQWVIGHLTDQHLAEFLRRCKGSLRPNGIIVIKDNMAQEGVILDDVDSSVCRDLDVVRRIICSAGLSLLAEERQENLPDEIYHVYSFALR
# Method in brief: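 Preincubation of NTMT1 (125 nM) plus SAM (100 uM) with test compounds lasted 15 min; methylation of 1 uM SPKRIA then proceeded 30 min in the dark at room temperature. Luciferase signal reported SAH produced.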
compound,measurement,setting,value
CC(CC(C#N)(c1ccccc1)c1ccccc1)N(C)C (stereo unspecified),outcome,[1],inactive
same,Potency,[2],inactive
same,Potency,[3],inactive
same,Potency,[4],17.2 µM (active)
CCOC(C(=O)OCCN(C)C)(c1ccccc1)c1ccccc1,outcome,[1],inactive
same,Potency,[2],inactive
same,outcome,[5],inactive
same,Potency,[3],3.09 µM (active)
same,Potency,[4],inactive
CCN(CC)C(C)C(=O)c1ccccc1 (stereo unspecified),outcome,[1],inactive
same,outcome,[5],inactive
same,Potency,[6],inactive
same,Potency,[4],inactive
O=C(CCCN1CCC(n2c(=O)[nH]c3ccccc32)CC1)c1ccc(F)cc1,outcome,[1],inactive
same,Potency,[3],inactive
same,Potency,[7],inactive
same,Potency,[8],inactive
CCC1(c2ccccc2)CCC(=O)NC1=O (stereo unspecified),outcome,[1],inactive
same,Potency,[2],inactive
same,Potency,[6],inactive
same,Potency,[4],inactive
CC#C[C@]1(O)CC[C@H]2[C@@H]3C[C@H](C)C4=CC(=O)CC[C@]4(C)[C@H]3CC[C@@]21C,outcome,[1],inactive
same,Potency,[2],inactive
same,Potency,[9],27.1 µM (active)
same,Potency,[7],inactive
same,Potency,[4],23.7 µM (active)
c1ccc2nc(N3CCNCC3)ccc2c1,Potency,[2],inactive
same,outcome,[10],inactive
same,outcome,[5],inactive
same,Potency,[4],inactive
c1ccc2c(c1)Sc1ccccc1N2CC1CN2CCC1CC2 (stereo unspecified),Potency,[2],inactive
same,outcome,[10],inactive
same,Potency,[9],4.82 µM (active)
C[C@@H]1O[C@@H](O[C@@H]2C=C3CC[C@@H]4[C@H](CC[C@]5(C)[C@@H](c6ccc(=O)oc6)CC[C@]45O)[C@@]3(C)CC2)[C@H](O)[C@H](O)[C@H]1O,Potency,[2],inactive
same,outcome,[10],inactive
same,outcome,[5],inactive
same,Potency,[4],10.5 nM (active) and 4.7 nM (active)
CCOC(=O)C1(c2ccccc2)CCN(CCc2ccc(N)cc2)CC1,outcome,[1],inactive
same,Potency,[2],inactive
same,Potency,[6],1.74 µM (active)
same,Potency,[7],inactive
same,Potency,[4],inactive
CCCCCCCCCCCC[N+](C)(C)CCOc1ccccc1,outcome,[1],inactive
same,outcome,[10],inactive
same,Potency,[6],1.74 µM (active)
same,Potency,[7],20 µM (active)
same,Potency,[4],1.33 µM (active)
CCC(=O)C(CCN(C)C)(c1ccccc1)c1ccccc1,outcome,[1],inactive
same,Potency,[2],inactive
same,Potency,[6],5.49 µM (active)
same,Potency,[9],12.1 µM (active)
same,Potency,[7],inactive
same,"activity change, negative = inhibition",[8],-43.2%
Clc1ccc(CSC(Cn2ccnc2)c2ccc(Cl)cc2Cl)cc1 (stereo unspecified),outcome,[1],inactive
same,Potency,[2],inactive
same,Potency,[4],5.96 µM (active)
Cc1ccc([N+](=O)[O-])[c]2c1[O][Hg]2,Potency,[11],inactive
same,outcome,[10],inactive
same,Potency,[6],0.347 µM (active)
same,Potency,[12],0.977 µM (active)
same,Potency,[3],0.436 µM (active)
same,Potency,[8],5.62 µM (active)
same,Potency,[13],0.728 µM (active)
same,Potency,[4],0.0841 µM (active)
CN(C)CCc1c[nH]c2ccc(O)cc12,outcome,[1],inactive
same,outcome,[5],inactive
same,Potency,[6],31 µM (active)
same,Potency,[4],inactive
ClCc1cccc(Cl)c1,outcome,[1],inactive
same,Potency,[2],inactive
same,outcome,[5],inactive
same,Potency,[3],inactive
same,Potency,[4],inactive
CC(C(O)c1ccccc1)N(C)C/C=C/c1ccccc1 (stereo unspecified),outcome,[1],inactive
same,Potency,[2],inactive
same,outcome,[5],inactive
same,Potency,[7],inactive
CNC(=O)NC(O)C(Cl)(Cl)Cl (stereo unspecified),outcome,[1],inactive
same,Potency,[2],inactive
same,outcome,[5],inactive
same,Potency,[3],inactive
Clc1ccccc1C(c1ccccc1)(c1ccccc1)n1ccnc1,Potency,[9],24.1 µM (active)
Clc1ccc(C(OCCN2CCCCC2)c2ccccc2)cc1 (stereo unspecified),outcome,[1],inactive
same,Potency,[2],inactive
same,Potency,[3],inactive
same,Potency,[7],inactive
same,Potency,[4],26.6 µM (active)
Oc1ccc(Cl)cc1Cc1cc(Cl)ccc1O,Potency,[9],0.0152 µM (active)
CCC1(c2cccc(O)c2)CCCCN(C)C1 (stereo unspecified),Potency,[2],inactive
same,Potency,[3],inactive
same,Potency,[7],inactive
same,Potency,[8],inactive
same,Potency,[4],inactive
COc1cc(C[C@@H](C)N)c(OC)cc1Br,outcome,[1],inactive
same,Potency,[2],inactive
same,outcome,[5],inactive
same,Potency,[3],inactive
C[N+]1(CCC(C(N)=O)(c2ccccc2)c2ccccc2)CCCCC1,outcome,[1],inactive
same,Potency,[2],inactive
same,outcome,[5],inactive
same,Potency,[3],inactive
same,Potency,[4],inactive
COP(=S)(OC)Oc1ccc(S(N)(=O)=O)cc1,outcome,[1],inactive
same,Potency,[2],inactive
same,outcome,[5],inactive
same,Potency,[3],4.36 µM (active)
same,Potency,[7],inactive
same,Potency,[4],inactive
CCO[C@H]1O[C@@H]2OC3(C)CC[C@H]4[C@H](C)CC[C@@H]([C@H]1C)[C@@]24OO3,outcome,[1],inactive
same,Potency,[2],inactive
same,outcome,[5],inactive
same,Potency,[3],15.5 µM (active)
same,Potency,[4],2.99 µM (active)
Nc1ccc(Cl)cc1C(=O)c1ccccc1F,outcome,[1],inactive
same,Potency,[2],inactive
same,Potency,[4],inactive
CN1C(=O)[C@@H](NC(=O)c2cc3ccccc3[nH]2)N=C(c2ccccc2)c2ccccc21,outcome,[1],inactive
same,Potency,[2],inactive
same,Potency,[6],inactive
same,Potency,[3],2.75 µM (active)
same,Potency,[4],inactive
